Data published in PubChem BioAssay AID1159580 (chemical genetic matrix, 2015).
Several values for one entry are separate records, joined by “and”; a condition that tells them apart may be missing. Equal entries are not always repeated. Out of some 5,500 compounds screened, about 2,000 (36%) were called active. Not shown: some 18% with an inconclusive outcome. No stated cut-off is given here; in the data, active means normalized growth mostly below about 0.91 (no sharp cut-off); inconclusive means no clear call, values can overlap the other calls; inactive means mostly above about 0.92. Some of the results follow.

Experiment: chemical genetic growth profiling, strain panel (AID 1159580);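 further: tested at 20 µM; growth read once vehicle control cultures reached saturation at 30 °C; 1 = growth at the plate median or of vehicle wells; lower values mean less growth of the strain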
Settings: S. cerevisiae deletion strains, growth OD

Measured: normalized growth

Oc1ccc(Cl)cc1Cc1cc(Cl)ccc1O
active: locus YAL013W, strain DEP1, hits give low values 0.0573 | locus YAL021C, strain ccr4, hits give low values 0.0695 | locus YAL026C, strain drs2, hits give low values 0.0747 | locus YAL030W, strain snc1, hits give low values 0.0569 | locus YBL061C, strain skt5, hits give low values 0.0645 | locus YBR009C, strain hhf1, hits give low values 0.0651 | locus YBR021W, strain FUR4, hits give low values 0.253 | locus YBR023C, strain chs3, hits give low values 0.07 | locus YBR171W, strain sec66, hits give low values 0.124 | locus YBR229C, strain ROT2, hits give low values 0.0685 | locus YBR231C, strain swc5, hits give low values 0.0629 | locus YBR279W, strain paf1, hits give low values 0.0982 | locus YCL011C, strain gbp2, hits give low values 0.0575 | locus YCL016C, strain dcc1, hits give low values 0.0745 | locus YCL029C, strain bik1, hits give low values 0.0624 | locus YCL061C, strain MRC1, hits give low values 0.107 | locus YCL069W, strain vba3, hits give low values 0.0848 | locus YCR088W, strain abp1, hits give low values 0.0882 | locus YDL005C, strain med2, hits give low values 0.0747 | locus YDL035C, strain GPR1, hits give low values 0.0712 | locus YDL040C, strain nat1, hits give low values 0.0791 | locus YDL074C, strain BRE1, hits give low values 0.092 | locus YDL101C, strain DUN1, hits give low values 0.0631 | locus YDL134C, strain PPH21, hits give low values 0.0596 | locus YDL185W, strain tfp1, hits give low values 0.0573 | locus YDL192W, strain arf1, hits give low values 0.0725 | locus YDR001C, strain nth1, hits give low values 0.107 | locus YDR069C, strain doa4, hits give low values 0.0709 | locus YDR101C, strain arx1, hits give low values 0.0668 | locus YDR137W, strain rgp1, hits give low values 0.0823 | locus YDR150W, strain NUM1, hits give low values 0.141 | locus YDR159W, strain sac3, hits give low values 0.0887 | locus YDR162C, strain NBP2, hits give low values 0.0492 | locus YDR195W, strain ref2 0.12 | locus YDR297W, strain sur2, hits give low values 0.0586 | locus YDR318W, strain mcm21, hits give low values 0.0649 | locus YDR334W, strain swr1, hits give low values 0.0861 | locus YDR335W, strain msn5, hits give low values 0.0832 | locus YDR388W, hits give low values 0.0554 | locus YDR392W, strain spt3, hits give low values 0.0992 | locus YDR502C, strain sam2, hits give low values 0.0624 | locus YEL003W, strain gim4, hits give low values 0.0565 | locus YEL037C, strain rad23, hits give low values 0.271 | locus YEL061C, strain CIN8 (second series), hits give low values 0.0757 | locus YEL061C, strain CIN8, hits give low values 0.0536 | locus YER015W, strain faa2, hits give low values 0.0622 | locus YER016W, strain bim1, hits give low values 0.0644 | locus YER110C, hits give low values 0.0746 | locus YER111C, strain swi4, hits give low values 0.0777 | locus YER155C, strain BEM2 (second series), hits give low values 0.109 | locus YER155C, strain BEM2, hits give low values 0.0649 | locus YER167W, strain BCK2, hits give low values 0.0527 | locus YFR010W, strain ubp6, hits give low values 0.185 | locus YGL078C, strain dbp3, hits give low values 0.0765 | locus YGL086W, strain mad1, hits give low values 0.0581 | locus YGL167C, strain pmr1, hits give low values 0.0782 | locus YGL173C, strain kem1, hits give low values 0.101 | locus YGL227W, strain vid30, hits give low values 0.0709 | locus YGL240W, strain doc1, hits give low values 0.08 | locus YGL248W, strain PDE1, hits give low values 0.0764 | locus YGL253W, strain hxk2, hits give low values 0.0817 | locus YGR078C, strain PAC10, hits give low values 0.0754 | locus YGR135W, strain pre9, hits give low values 0.0765 | locus YGR229C, strain SMI1, hits give low values 0.0636 | locus YGR252W, strain gcn5, hits give low values 0.146 | locus YHR013C, strain ard1, hits give low values 0.109 | locus YHR027C, strain rpn1, hits give low values 0.0641 | locus YHR030C, strain SLT2, hits give low values 0.0512 and 0.0939 | locus YHR079C, strain IRE1 (second series), hits give low values 0.0561 | locus YHR079C, strain IRE1, hits give low values 0.102 | locus YHR094C, strain hxt1, hits give low values 0.0607 | locus YHR129C, strain ARP1, hits give low values 0.0651 | locus YHR142W, strain chs7, hits give low values 0.0876 | locus YHR200W, strain rpn10, hits give low values 0.0673 | locus YIL066C, strain RNR3, hits give low values 0.0647 | locus YIL073C, strain SPO22, hits give low values 0.114 | locus YIL125W, strain kgd1, hits give low values 0.0642 | locus YIR030C, strain dcg1, hits give low values 0.0657 | locus YJL092W, strain hpr5, hits give low values 0.111 | locus YJL095W, strain BCK1 (second series), hits give low values 0.057 | locus YJL095W, strain BCK1, hits give low values 0.0553 and 0.0954 | locus YJL115W, strain asf1, hits give low values 0.201 | locus YJL129C, strain trk1, hits give low values 0.0878 | locus YJL134W, strain LCB3, hits give low values 0.0583 | locus YJL154C, strain vps35, hits give low values 0.0851 | locus YJL164C, strain tpk1, hits give low values 0.0647 | locus YJL166W, strain qcr8, hits give low values 0.0615 | locus YJL168C, strain set2, hits give low values 0.0792 | locus YJL187C, strain SWE1 (second series), hits give low values 0.0719 | locus YJL187C, strain SWE1, hits give low values 0.0599 | locus YJR043C, strain POL32, hits give low values 0.0779 | locus YJR066W, strain TOR1, hits give low values -0.000659
